Results from the supplement of paper PMC4466140.

The binders below were run against AgAbp1 (assay: SPOT peptide array binding signal intensity (averaged, normalized) (arbitrary units (background-subtracted, floor 0; scale differs between SH3 domains)); higher = stronger binding of the SH3 domain to the peptide).
In short: (§1)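 Four yeast species supplied the SH3 domains, which were expressed as GST fusions in E. coli BL21(DE3) and purified on glutathione Sepharose. Incubation with cellulose membranes carrying synthetic 15-mer peptides, cysteines exchanged for serines, ran overnight at 4°C at 10 μg/ml in TBS-based blocking buffer. Binding signal is reported as normalized, background-subtracted spot intensity averaged over replicates, in arbitrary units not shared between domains.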
With GPPPPLPPPLFPSSS the “SPOT peptide array binding signal intensity” value was ≤ 0.

What follows are binders tested against AgBbc1 in the same assay as above.
In short: as §1
With GPPPPLPPPLFPSSS the “SPOT peptide array binding signal intensity” value was ≤ 0.

What follows are binders tested against AgBem1-D1 in the same assay as above.
In short: as §1
In the case of GPPPPLPPPLFPSSS, the “SPOT peptide array binding signal intensity” value is reported as 31.

Each binder was assayed against AgBzz1-D1 in the same assay as above.
In short: as §1
GPPPPLPPPLFPSSS was tested, and the “SPOT peptide array binding signal intensity” value was ≤ 0.

What follows are binders tested against AgBzz1-D2 in the same assay as above.
In short: as §1
In the case of GPPPPLPPPLFPSSS, the “SPOT peptide array binding signal intensity” value is reported as ≤ 0.

Each binder was assayed against AgCyk3 in the same assay as above.
In short: as §1
In the case of GPPPPLPPPLFPSSS, the “SPOT peptide array binding signal intensity” value is reported as ≤ 0.

What follows are binders tested against AgFus1 in the same assay as above.
In short: as §1
For GPPPPLPPPLFPSSS, the “SPOT peptide array binding signal intensity” value was ≤ 0.

These binders were tested against AgHof1 in the same assay as above.
In short: as §1
GPPPPLPPPLFPSSS was tested, and the “SPOT peptide array binding signal intensity” value was 1830.

The binders below were run against AgHse1 in the same assay as above.
In short: as §1
In the case of GPPPPLPPPLFPSSS, the “SPOT peptide array binding signal intensity” value is reported as 62.5.

The binders below were run against AgLsb1 in the same assay as above.
In short: as §1
For GPPPPLPPPLFPSSS, the “SPOT peptide array binding signal intensity” value was ≤ 0.

The binders below were run against AgLsb4 in the same assay as above.
In short: as §1
With GPPPPLPPPLFPSSS the “SPOT peptide array binding signal intensity” value was ≤ 0.

What follows are binders tested against AgMyo5 in the same assay as above.
In short: as §1
GPPPPLPPPLFPSSS was tested, and the “SPOT peptide array binding signal intensity” value was 1900.

What follows are binders tested against AgNbp2 in the same assay as above.
In short: as §1
GPPPPLPPPLFPSSS was tested, and the “SPOT peptide array binding signal intensity” value was ≤ 0.

The binders below were run against AgRvs167 in the same assay as above.
In short: as §1
In the case of GPPPPLPPPLFPSSS, the “SPOT peptide array binding signal intensity” value is reported as 1.

These binders were tested against AgSho1 in the same assay as above.
In short: as §1
With GPPPPLPPPLFPSSS the “SPOT peptide array binding signal intensity” value was ≤ 0.

The binders below were run against AgSla1-D1-D2 in the same assay as above.
In short: as §1
With GPPPPLPPPLFPSSS the “SPOT peptide array binding signal intensity” value was ≤ 0.

What follows are binders tested against AgSla1-D3 in the same assay as above.
In short: as §1
GPPPPLPPPLFPSSS was tested, and the “SPOT peptide array binding signal intensity” value was ≤ 0.

What follows are binders tested against CaAbp1-D1 in the same assay as above.
In short: as §1
GPPPPLPPPLFPSSS was tested, and the “SPOT peptide array binding signal intensity” value was 1.

What follows are binders tested against CaAbp1-D2 in the same assay as above.
In short: as §1
In the case of GPPPPLPPPLFPSSS, the “SPOT peptide array binding signal intensity” value is reported as ≤ 0.

The binders below were run against CaBbc1 in the same assay as above.
In short: as §1
For GPPPPLPPPLFPSSS, the “SPOT peptide array binding signal intensity” value was 1.

The binders below were run against CaBem1-D1 in the same assay as above.
In short: as §1
With GPPPPLPPPLFPSSS the “SPOT peptide array binding signal intensity” value was 114.

Each binder was assayed against CaBzz1-D1 in the same assay as above.
In short: as §1
GPPPPLPPPLFPSSS was tested, and the “SPOT peptide array binding signal intensity” value was 93.

The binders below were run against CaBzz1-D2 in the same assay as above.
In short: as §1
For GPPPPLPPPLFPSSS, the “SPOT peptide array binding signal intensity” value was 10.

What follows are binders tested against CaCyk3 in the same assay as above.
In short: as §1
With GPPPPLPPPLFPSSS the “SPOT peptide array binding signal intensity” value was ≤ 0.

These binders were tested against CaFus1 in the same assay as above.
In short: as §1
In the case of GPPPPLPPPLFPSSS, the “SPOT peptide array binding signal intensity” value is reported as ≤ 0.

These binders were tested against CaHof1 in the same assay as above.
In short: as §1
In the case of GPPPPLPPPLFPSSS, the “SPOT peptide array binding signal intensity” value is reported as 178.

The binders below were run against CaHse1 in the same assay as above.
In short: as §1
For GPPPPLPPPLFPSSS, the “SPOT peptide array binding signal intensity” value was 1.5.

These binders were tested against CaLsb1 in the same assay as above.
In short: as §1
GPPPPLPPPLFPSSS was tested, and the “SPOT peptide array binding signal intensity” value was ≤ 0.

Each binder was assayed against CaLsb4 in the same assay as above.
In short: as §1
In the case of GPPPPLPPPLFPSSS, the “SPOT peptide array binding signal intensity” value is reported as 11.5.

These binders were tested against CaMyo5 in the same assay as above.
In short: as §1
GPPPPLPPPLFPSSS was tested, and the “SPOT peptide array binding signal intensity” value was 284.

The binders below were run against CaNbp2 in the same assay as above.
In short: as §1
With GPPPPLPPPLFPSSS the “SPOT peptide array binding signal intensity” value was 6.5.

The binders below were run against CaRvs167 in the same assay as above.
In short: as §1
GPPPPLPPPLFPSSS was tested, and the “SPOT peptide array binding signal intensity” value was 7.83.

The binders below were run against CaRvs167-3 in the same assay as above.
In short: as §1
With GPPPPLPPPLFPSSS the “SPOT peptide array binding signal intensity” value was 1.5.

The binders below were run against CaSho1 in the same assay as above.
In short: as §1
GPPPPLPPPLFPSSS was tested, and the “SPOT peptide array binding signal intensity” value was ≤ 0.

These binders were tested against CaSla1-D1-D2 in the same assay as above.
In short: as §1
In the case of GPPPPLPPPLFPSSS, the “SPOT peptide array binding signal intensity” value is reported as ≤ 0.

Each binder was assayed against CaSla1-D3 in the same assay as above.
In short: as §1
GPPPPLPPPLFPSSS was tested, and the “SPOT peptide array binding signal intensity” value was ≤ 0.

The binders below were run against ScAbp1 in the same assay as above.
In short: as §1
With GPPPPLPPPLFPSSS the “SPOT peptide array binding signal intensity” value was ≤ 0.
